Inconclusive results are not listed. Activity calls are given as the source filed them. The calls were made as follows, unless noted: active = hit-call score of the fitted dose curve at least 0.9, where 1 is the maximum; inconclusive = response in the unintended direction; inactive = score below 0.9.
Legend:
[1] = CEETOX_H295R_PROG_noMTC: CeeTox H295R High-throughput Steroidogenesis Assay for Progesterone (PROG), maximum tolerated concentration (MTC) filtered results only (AID 2283920; active = hit-call score of the fitted dose curve at least 0.9, where 1 is the maximum; inactive = score below 0.9); conditions: actives raise or lower the signal
Outline: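 Progesterone synthesis in the human adrenal line H295R is measured by HPLC-MS/MS after 48 h chemical exposure following 48 h forskolin (10 uM) stimulation. Activity in either direction is fitted relative to DMSO.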

[2] = target: PGR (gene 5241) (UniProt P06401); experiment: TOX21_PR_BLA_Followup_Antagonist_ratio: Tox21 HEK293 Progesterone Receptor (PR) Antagonism Beta-lactamase Follow-Up Assay, Ratio (AID 2283934);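 also: PR-UAS-bla HEK293T cells stimulated with 1 nM R5020 agonist for 16 hr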
Outline: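 Measured in PR-UAS-bla HEK293T cells co-treated with compound and 1 nM promegestone for 16 hr; beta-lactamase ratio read after 2 h FRET substrate loading, with parallel CellTiter-Glo cytotoxicity.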

[3] = TOX21_PR_BLA_Followup_Agonist_viability: Viability Assessment in the Tox21 HEK293 Progesterone Receptor (PR) Agonism Beta-lactamase Follow-Up Assay (AID 2283935);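 also: signal loss means lower viability so actives are cytotoxic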
Outline: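 Viability is read as CellTiter-Glo luminescence, where loss of signal indicates cytotoxicity. The cells are PR-UAS-bla HEK293T given compounds for 16 hr at 37C and 5% CO2, in the same wells used for the bla readout.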

[4] = TOX21_PR_BLA_Followup_Antagonist_viability: Viability Assessment in the Tox21 HEK293 Progesterone Receptor (PR) Antagonism Beta-lactamase Follow-Up Assay (AID 2283936);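 also: cells exposed to compound with R5020 agonist for 16 h; hits lower the luminescence signal meaning cytotoxicity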
Outline: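 PR-UAS-bla HEK293T cells in medium with 2% charcoal-stripped FBS were treated with compounds plus R5020 for 16 hr at 37C. After the beta-lactamase read, CellTiter-Glo was added to the same wells and luminescence read after 30 min at room temperature.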

[5] = target: PGR (gene 5241) (UniProt P06401); experiment: TOX21_PR_LUC_Followup_Antagonist: Tox21 HEK293 Progesterone Receptor (PR) Antagonism Luciferase Follow-Up Assay (AID 2283938);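 also: curve fitted upward as signal gain over DMSO baseline despite antagonist label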
Outline: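 A follow-up to the PR bla screen using HEK293-PR-A-luc cells, multiplexed with cell viability to flag cytotoxicity. Reporter luminescence after 16 h compound exposure was analysed relative to DMSO.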

[6] = CEETOX_H295R_ESTRADIOL_noMTC: CeeTox H295R High-throughput Steroidogenesis Assay for Estradiol, maximum tolerated concentration (MTC) filtered results only (AID 2283919; active = hit-call score of the fitted dose curve at least 0.9, where 1 is the maximum; inactive = score below 0.9); conditions: actives raise or lower the signal
Outline: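 Readout: dansyl-derivatized estradiol quantified by LC-MS/MS in medium from H295R cells dosed 48 h (0.1% DMSO) following 48 h forskolin (10 uM) prestimulation. Gain or loss of signal fitted against DMSO; no MTC filtering applied.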

[7] = CEETOX_H295R_ESTRONE_noMTC: CeeTox H295R High-throughput Steroidogenesis Assay for Estrone, maximum tolerated concentration (MTC) filtered results only (AID 2283921; active = hit-call score of the fitted dose curve at least 0.9, where 1 is the maximum; inactive = score below 0.9); conditions: actives raise or lower the signal
Outline: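 Estrone in spent medium, quantified by tandem MS following dansyl chloride derivatization, after 48 h chemical exposure (0.1% DMSO) of forskolin-prestimulated (10 uM, 48 h) H295R cells; concentrations not MTC-filtered, bidirectional fit against DMSO.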

[8] = CEETOX_H295R_TESTO_noMTC: CeeTox H295R High-throughput Steroidogenesis Assay for Testosterone (TESTO), maximum tolerated concentration (MTC) filtered results only (AID 2283924; active = hit-call score of the fitted dose curve at least 0.9, where 1 is the maximum; inactive = score below 0.9); conditions: actives raise or lower the signal
Description: CEETOX_H295R is a cell-based, multiplexed-readout assay that uses H295R, a human adrenal gland cell line, with measurements taken at 48 hours after chemical dosing in a 96-well plate.CEETOX_H295R_TESTO_noMTC is one of 12 assay component(s) measured or calculated from the CEETOX_H295R assay (11 hormones and 1 viability assay). It is designed to make measurements of hormone induction, a form of inducible reporter, as detected with absorbance signals by HPLC-MS-MS technology. The concentrations for these components have not been pre-filtered for the maximum tolerated concentration (MTC) based on the MTT assay (_noMTC).Data from the assay component CEETOX_H295R_TESTO_noMTC was analyzed into 1 assay endpoint. This assay endpoint, CEETOX_H295R_TESTO_noMTC, was analyzed with bidirectional fitting relative to DMSO as the negative control and baseline of activity. […]
Cell culture and media preparation procedures were conducted in accordance with OECD Test No. 456 guidelines, with minor modifications. […] For steroid quantification, media samples were shipped to OpAns, LLC (Durham, NC) on dry ice, and samples were thawed to room temperature prior to liquid-liquid extraction. […] Steroid hormones were separated by HPLC, eluted using a reverse phase C18 gradient with electrospray positive ionization, followed by quantification by tandem mass spectrometry (MS/MS). […]

[9] = target: PGR (gene 5241) (UniProt P06401); experiment: TOX21_PR_BLA_Followup_Agonist_ratio: Tox21 HEK293 Progesterone Receptor (PR) Agonism Beta-lactamase Follow-Up Assay, Ratio (AID 2283933)
Outline: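 Ratio-based beta-lactamase reporter signal after 16 hr compound treatment of PR-UAS-bla HEK293T cells at 37C. Substrate loading lasted 2 hr at room temperature.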

[10] = target: PGR (gene 5241) (UniProt P06401); experiment: TOX21_PR_LUC_Followup_Agonist: Tox21 HEK293 Progesterone Receptor (PR) Agonism Luciferase Follow-Up Assay (AID 2283937; active = hit-call score of the fitted dose curve at least 0.9, where 1 is the maximum; inactive = score below 0.9)
Outline: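 In HEK293 cells stably expressing PR-A with a luciferase reporter, compounds were incubated 16 h at 37C, and induced luminescence was quantified with ONE-Glo, multiplexed with cell viability.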

Sequence of PGR (gene 5241) (P06401 whole entry, looked up): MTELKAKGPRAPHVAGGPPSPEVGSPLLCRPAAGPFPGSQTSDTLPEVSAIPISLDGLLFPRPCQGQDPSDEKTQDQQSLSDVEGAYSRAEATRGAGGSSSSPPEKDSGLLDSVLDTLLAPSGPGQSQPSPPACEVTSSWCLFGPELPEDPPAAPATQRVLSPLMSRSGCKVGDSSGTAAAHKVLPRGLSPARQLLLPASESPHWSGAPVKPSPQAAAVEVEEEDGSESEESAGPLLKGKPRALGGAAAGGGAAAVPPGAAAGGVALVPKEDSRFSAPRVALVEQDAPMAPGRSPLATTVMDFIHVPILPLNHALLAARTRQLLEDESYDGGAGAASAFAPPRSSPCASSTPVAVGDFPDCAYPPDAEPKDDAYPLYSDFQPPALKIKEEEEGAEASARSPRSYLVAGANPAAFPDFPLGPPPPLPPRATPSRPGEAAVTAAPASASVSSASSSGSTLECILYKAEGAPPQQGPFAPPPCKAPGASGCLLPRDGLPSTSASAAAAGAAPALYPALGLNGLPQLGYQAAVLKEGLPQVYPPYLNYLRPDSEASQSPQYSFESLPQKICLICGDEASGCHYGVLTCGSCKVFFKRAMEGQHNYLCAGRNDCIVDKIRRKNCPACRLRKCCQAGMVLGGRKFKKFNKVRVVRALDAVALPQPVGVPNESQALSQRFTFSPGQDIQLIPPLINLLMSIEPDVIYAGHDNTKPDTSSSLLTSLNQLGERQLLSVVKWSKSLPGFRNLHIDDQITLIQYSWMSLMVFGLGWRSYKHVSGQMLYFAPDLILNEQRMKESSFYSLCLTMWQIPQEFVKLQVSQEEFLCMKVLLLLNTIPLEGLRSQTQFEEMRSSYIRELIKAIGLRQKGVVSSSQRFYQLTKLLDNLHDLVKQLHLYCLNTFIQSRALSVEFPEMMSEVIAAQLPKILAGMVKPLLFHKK

Question: Which outcome [1] does the source give for `Oc1c(Cl)c(Cl)c(Cl)c(Cl)c1Cl` here?
Answer: inactive

Question: What does the source list for `CCCCCCCCCc1ccc(O)cc1`?
Answer: AC50 [2]: 68.3 µM (active); outcome [3]: inactive; outcome [4]: inactive; outcome [5]: inactive

Question: With `CCCCCCCCOC(=O)c1ccccc1C(=O)OCCCCCCCC` as the compound, how does the outcome [6] read?
Answer: inactive

Question: What about the outcome [1] of the same compound?
Answer: inactive

Question: And the outcome [7]?
Answer: inactive

Question: And the outcome [8]?
Answer: inactive

Question: What does the source list for `CC(C)(c1ccccc1)c1ccc(O)cc1`?
Answer: AC50 [2]: 32.7 µM (active); outcome [3]: inactive; outcome [4]: inactive; AC50 [5]: 35.3 µM (active)

Question: Which results are given for `Clc1ccc(C(c2ccccc2Cl)C(Cl)(Cl)Cl)cc1` (stereo not drawn)?
Answer: AC50 [2]: 12.7 µM (active); AC50 [3]: 46.1 µM (active); AC50 [5]: 15.6 µM (active)

Question: For `Oc1ccc(C(c2ccc(O)cc2)(C(F)(F)F)C(F)(F)F)cc1`, which AC50 [2] is on record?
Answer: 53.5 µM (active)

Question: And the outcome [3]?
Answer: inactive

Question: And the outcome [4]?
Answer: inactive

Question: What about the AC50 [5] of the same compound?
Answer: 54.7 µM (active)

Question: With `C[C@]12CCC(=O)C=C1CC[C@@H]1[C@@H]2CC[C@]2(C)C(=O)CC[C@@H]12` as the compound, how does the AC50 [2] read?
Answer: 9.75 µM (active)

Question: What about the outcome [3] of the same compound?
Answer: inactive

Question: What about the outcome [4] of the same compound?
Answer: inactive

Question: What about the outcome [5] of the same compound?
Answer: inactive

Question: With `ClC(Cl)=C(c1ccc(Cl)cc1)c1ccc(Cl)cc1` as the compound, how does the AC50 [2] read?
Answer: 24.9 µM (active)

Question: And the outcome [3]?
Answer: inactive

Question: And the outcome [4]?
Answer: inactive

Question: What about the AC50 [5] of the same compound?
Answer: 21.6 µM (active)

Question: Which outcome [1] does the source give for `O=C(O)C(F)(F)C(F)(F)C(F)(F)C(F)(F)C(F)(F)C(F)(F)C(F)(F)C(F)(F)C(F)(F)F` here?
Answer: inactive

Question: Which results are given for `CC(C)(O)C(=O)Nc1ccc([N+](=O)[O-])c(C(F)(F)F)c1`?
Answer: outcome [9]: inactive; outcome [10]: inactive

Question: For `CCC(=O)O[C@H]1CC[C@H]2[C@@H]3CCC4=CC(=O)CC[C@]4(C)[C@H]3CC[C@]12C`, which AC50 [9] is on record?
Answer: 12 µM (active)

Question: What about the outcome [2] of the same compound?
Answer: inactive

Question: What about the outcome [3] of the same compound?
Answer: inactive

Question: And the outcome [4]?
Answer: inactive

Question: What about the AC50 [10] of the same compound?
Answer: 6.3 µM (active)

Question: What about the outcome [5] of the same compound?
Answer: inactive

Question: With `C[C@]12CCC(=O)C=C1CC[C@@H]1[C@@H]2CC[C@@]2(C)[C@H]1CC[C@]2(C)O` as the compound, how does the outcome [2] read?
Answer: inactive

Question: What about the outcome [3] of the same compound?
Answer: inactive

Question: What about the outcome [4] of the same compound?
Answer: inactive

Question: And the outcome [5]?
Answer: inactive

Question: Which AC50 [2] does the source give for `ClC1=C(Cl)[C@]2(Cl)[C@@H]3[C@@H]4C[C@@H]([C@H]5O[C@@H]45)[C@@H]3[C@@]1(Cl)C2(Cl)Cl` here?
Answer: 20.3 µM (active)

Question: What about the outcome [3] of the same compound?
Answer: inactive

Question: And the outcome [4]?
Answer: inactive

Question: What about the AC50 [5] of the same compound?
Answer: 18.2 µM (active)

Question: What does the source list for `N#Cc1ccc(N(CC(N)=O)CC(F)(F)F)cc1C(F)(F)F`?
Answer: outcome [9]: inactive; AC50 [2]: 46.1 µM (active); outcome [4]: inactive; outcome [10]: inactive; AC50 [5]: 46.1 µM (active)

Question: Which results are given for `COc1ccc(O)c(C(C)(C)C)c1`?
Answer: outcome [3]: inactive; outcome [4]: inactive; outcome [5]: inactive

From PubChem BioAssay (EPA / NIEHS)
